Sampled rows, rich in hits. Any-hit rate of the full collection: about 2.4%.
ULK1 inh – blocks human autophagy kinase ULK1; O75385; AlphaScreen Atg13 phosphorylation by ULK1, luminescence; inhibition, % at 5.96 µM; 1.9% of 30,000 active; in the data active means inhibition above about 43%
Target sequence (O75385 whole entry, looked up): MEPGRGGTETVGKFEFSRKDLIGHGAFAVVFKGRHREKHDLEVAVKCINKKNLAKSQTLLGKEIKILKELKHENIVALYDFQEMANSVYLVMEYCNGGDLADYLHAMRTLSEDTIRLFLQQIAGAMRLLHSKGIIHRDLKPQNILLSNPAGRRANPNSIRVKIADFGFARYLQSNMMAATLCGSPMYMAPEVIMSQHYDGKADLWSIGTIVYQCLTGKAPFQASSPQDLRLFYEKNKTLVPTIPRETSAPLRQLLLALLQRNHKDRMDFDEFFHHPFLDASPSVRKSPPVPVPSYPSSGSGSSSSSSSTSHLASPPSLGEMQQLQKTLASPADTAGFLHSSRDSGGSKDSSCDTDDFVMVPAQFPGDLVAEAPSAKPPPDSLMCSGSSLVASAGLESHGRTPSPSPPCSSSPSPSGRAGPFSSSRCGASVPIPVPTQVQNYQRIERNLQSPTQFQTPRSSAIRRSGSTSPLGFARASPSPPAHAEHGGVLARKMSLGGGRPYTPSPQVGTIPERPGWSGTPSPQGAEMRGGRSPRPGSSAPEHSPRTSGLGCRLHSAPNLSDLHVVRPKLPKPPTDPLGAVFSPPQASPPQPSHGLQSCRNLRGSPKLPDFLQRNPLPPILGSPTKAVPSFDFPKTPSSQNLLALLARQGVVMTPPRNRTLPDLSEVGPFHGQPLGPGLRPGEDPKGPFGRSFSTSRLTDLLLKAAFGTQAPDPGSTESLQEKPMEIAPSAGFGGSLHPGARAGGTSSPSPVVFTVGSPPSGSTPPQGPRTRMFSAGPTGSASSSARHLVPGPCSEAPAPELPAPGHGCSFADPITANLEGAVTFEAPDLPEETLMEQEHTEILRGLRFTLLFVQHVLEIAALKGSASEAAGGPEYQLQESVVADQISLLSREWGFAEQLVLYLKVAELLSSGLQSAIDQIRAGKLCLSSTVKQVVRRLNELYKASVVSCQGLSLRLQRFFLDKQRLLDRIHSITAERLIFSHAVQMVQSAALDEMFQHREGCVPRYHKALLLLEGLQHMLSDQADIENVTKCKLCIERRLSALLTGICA
ASK1 primary – inhibitors of human ASK1 kinase; Q99683; AlphaScreen MKK6 phosphorylation by ASK1, luminescence; inhibition, % at 7.44 µM; 0.99% of 22,000 active; in the data active means inhibition above about 35%
Numbers stand for hits; n = inactive; x = no result given; ! = a repeat was not active.

SMILES | ULK1 inh | ASK1 primary
NC(=O)c1ccccc1Nc1nc(Nc2ccc(N3CCOCC3)cc2F)ncc1Cl | 82.9 | n
NC(=O)c1ccc(-c2cncc(C(N)=O)c2)cc1 | n | n
COc1ccc(CC(=O)Nc2cc(Nc3ccccc3C(=O)NC[C@H](O)C(=O)N(C)C)ccn2)cc1 | n | n
N[C@@H](Cc1ccc(O)c(O)c1)C(=O)O | n | x
CC(C)n1cnc2c(Nc3ccc(N4CCOCC4)cc3)nc(Nc3ccncn3)nc21 | 52 | n
Cc1cnnn1-c1ccc(Nc2nccc(-c3ccc(NS(C)(=O)=O)cc3)n2)cc1 | 49 | n
CNC(=O)c1ccccc1Nc1cc(NCc2ccccc2)ncc1C(F)(F)F | 54.6 | n
CCN(CC)CCNC(=O)c1ccc(Nc2cc(Nc3ccccc3C(=O)NC)c(C(F)(F)F)cn2)c(OC)c1 | 90 | n
O=S(=O)(O)c1cc(I)c(O)c2ncccc12 | 45 | x
Cn1ncnc1-c1ccccc1Nc1nc(Nc2ccc(N3CCOCC3)cc2)ncc1Cl | 78.0 | n
COC(=O)c1ccc(/C=C/C(=O)c2ccc3c(c2)OCCO3)cc1 | 43 | x
C[C@@H](NC(=O)OC(C)(C)C)c1nc(-c2ccncc2)n[nH]1 | n | n
Nc1nc(Nc2ccccc2)cc(-c2csc3ccccc23)n1 | n | n
c1ccc(CN2CCC(Nc3nc(Nc4ccccc4)nc4nc[nH]c34)CC2)cc1 | n | n
O=C(N/N=C\C=C\c1ccc(Br)cc1)c1ccc2c(c1)OCO2 | n | x
NC(=O)c1ccccc1Nc1nc(Nc2ccc(N3CCOCC3)c(F)c2)ncc1Cl | 72.3 | n
O=C1CCCN1CCCNc1nc(Nc2ccccc2)nc2nc[nH]c12 | 46 | n
CC(C)n1cnc2c(NCCc3ccc(O)cc3)nc(N3CCN(Cc4ccc5c(c4)OCO5)CC3)nc21 | n | n
O=C1CCCN1CCCNc1nc(Nc2ccc(-n3ccnc3)cc2)nc2nc[nH]c12 | 58 | n
Cc1cc(CC(=O)Nc2cnn(-c3cccc(C(=O)Nc4ccc(N5CCOCC5)cc4)c3)c2)on1 | n | n
CCN(CC)C(=O)C1CCCN(c2cc(C(=O)NCCOc3ccccc3)c3ccccc3n2)C1 (centres undefined) | n | n
COc1nc(NCc2cccc(C(F)(F)F)c2)nc(-c2csc3ccccc23)n1 | n | n
Cn1nccc1Nc1cc(NC2CCN(Cc3ccccc3)CC2)ncn1 | n | n
Cc1nc(Nc2ccccc2)cc(-c2cncc(-c3ccc(F)cc3)c2)n1 | n | x
Cc1ncn(-c2ccc(Nc3nccc(-c4ccc(S(C)(=O)=O)cc4)n3)cc2)n1 | n | n
SMILES | ULK1 inh | ASK1 primary
COc1ccc(CCNC(=O)C(Cc2c[nH]c3ccccc23)NC(C)=O)cc1 (centres undefined) | n | x
CCN(CC)C(=O)C1CCCN(c2nc(NCc3nc4ccccc4[nH]3)c3cc(OC)c(OC)cc3n2)C1 (centres undefined) | 49.5 | n
Cc1cncc2cccc(S(=O)(=O)N3CCCNC[C@@H]3C)c12 | 81! | n
COc1cc2nc(Nc3cccc(N(C)C)c3)nc(NCCOc3ccccc3)c2cc1OC | n | 40
CNS(=O)(=O)c1ccccc1Nc1cc(NC(=O)Cc2ccc(OC)cc2)ncc1C(F)(F)F | 57.2 | n
CC(=O)Nc1ccc(NC(=O)c2cnc(-c3ccc(C(=O)N4CCN(C)CC4)cc3)s2)cc1 | n | n
COc1ccc(CC(=O)Nc2ccc(-c3cn[nH]c3)cc2OC2CCN(C)CC2)cc1 | n | n
CN1CCN(CCNC(=O)c2cccc(CN(C(=O)c3nc4ccc(-c5cn[nH]c5)cc4s3)C3CC3)c2)CC1 | 53 | n
COc1cc2nc(Nc3nc4ccccc4n3C)nc(Nc3cc(OC)c(OC)c(OC)c3)c2cc1OC | n | n
COc1cc(Nc2nc(-c3ccc(N4CCOCC4)nc3)nc3nc[nH]c23)cc(OC)c1OC | n | n
Cc1cc(NC2CC2)nc(Nc2cccc(N(C)C)c2)n1 | n | n
CN(C)c1ccc(C(=C2C=CC(=[N+](C)C)C=C2)c2ccc(N(C)C)cc2)cc1 | 80 | x
CC(C)n1cc(-c2ccc3cnc(Nc4ccc(-n5cnc(N6CCOCC6)n5)cc4)nc3c2Cl)cn1 | 53 | n
Oc1ccc(Cl)c2cccnc12 | n | x
Cc1cc(-c2ccc(N=Nc3ccc4c(S(=O)(=O)O)cc(S(=O)(=O)O)c(N)c4c3O)c(C)c2)ccc1N=Nc1ccc2c(S(=O)(=O)O)cc(S(=O)(=O)O)c(N)c2c1O | 57 | x
OCC1CCCN1c1nc(NCCN2CCOCC2)c2ncn(-c3ccccc3)c2n1 (centres undefined) | n | n
CNC(=O)c1ccccc1Nc1cc(Nc2ncccn2)ncc1C(F)(F)F | n | n
c1cc(N2CCOCC2)ccc1Nc1nc(NCCN2CCOCC2)c2ncn(C3CCCCC3)c2n1 | n | n
COc1cc(Nc2cc(C)nc(-c3ccc(C(=O)NC4CC4)cc3)n2)cc(OC)c1OC | n | n
Cc1ncn(-c2ccc(Nc3ncc4cccc(-c5cccc(F)c5)c4n3)cc2)n1 | n | n
Cc1cncc2cccc(NC3CCN(C(=O)[C@H](C)O)CC3)c12 | n | n
CC(C)(C)OC(=O)N1CCCC(c2nc3ccc(-c4ccncc4)cc3[nH]2)C1 (centres undefined) | n | n
CN(C)c1cccc(Nc2nc(NC3CCN(Cc4ccccc4)CC3)c3ncn(-c4ccccc4)c3n2)c1 | n | n
O=C1CCCN1CCCNc1nc(NCCCN2CCCC2=O)c2[nH]cnc2n1 | n | n
Nc1nonc1-n1nnc(C(=O)NN=C2CCCCCC2)c1-c1cccc([N+](=O)[O-])c1 | n | x
Cc1ncn(-c2ccc(Nc3ncc4cccc(-c5cnn(CC6CC6)c5)c4n3)cc2)n1 | 64 | n
O=C(NCCc1ccc(O)cc1)c1ccnc(Nc2ccncn2)c1 | n | n

Screens (PubChem BioAssay)
